Data: the antibiotic and cytotoxicity screens of Wong et al. (2023)
The campaign covered roughly 39,000 compounds. About 3,300 (8.5%) were called active. This excerpt belongs to a sample that is enriched for actives.

system: HepG2; test: cytotoxicity call (relative viability < 0.9); settings: 10 µM

Row | Structure (SMILES) | cytotoxicity call
1 | O=c1nc(NCc2cccnc2)cn[nH]1 | inactive
2 | C[C@@H]1CN([C@@H](C)CO)C(=O)CCCn2cc(nn2)CO[C@@H]1CN(C)S(=O)(=O)c1ccc(-n2cccn2)cc1 | inactive
3 | Cc1sc(Nc2ccccc2)nc1-c1ccc(Cl)cc1 | active
4 | COCCOC(=O)N1C(=O)[C@@]2(c3cc(C#CCCO)ccc31)[C@H](c1ccc(O)cc1)N1[C@H](c3ccccc3)[C@H](c3ccccc3)OC(=O)[C@H]1[C@@H]2C(=O)N1CCc2cc(OC)c(OC)cc2C1 | inactive
5 | O=C(Cn1cc([N+](=O)[O-])cn1)n1cccn1 | inactive
6 | Cc1ccc(S(=O)(=O)N(C)C[C@@H]2OCCCC[C@@H](C)Oc3ccc(NC(=O)Nc4ccc5c(c4)OCO5)cc3C(=O)N([C@@H](C)CO)C[C@@H]2C)cc1 | inactive
7 | CC(C)NC(=O)[C@@H]1c2ccccc2C(=O)N(Cc2cc(F)cc(C(F)(F)F)c2)[C@H]1c1ccc(CO)cc1 | inactive
8 | Cc1ccc(S(=O)(=O)Nc2ccc3c(c2)CC(=O)N([C@H](C)CO)C[C@@H](C)[C@H](CN(C)C(=O)Nc2cccc4ccccc24)O3)cc1 | inactive
9 | C[C@@H]1CCCCO[C@H](CN(C)C(=O)Nc2cccc3ccccc23)[C@@H](C)CN([C@H](C)CO)C(=O)c2cc(NC(=O)CCC(F)(F)F)ccc2O1 | inactive
10 | CN1CCN(C(=O)C[C@H]2C=C[C@@H](NC(=O)Cc3ccccn3)[C@@H](CO)O2)CC1 | inactive
11 | C[C@H]1CCCCO[C@H](CN(C)C(=O)c2ccncc2)[C@@H](C)CN([C@@H](C)CO)C(=O)c2cc(NS(=O)(=O)c3ccc(Cl)cc3)ccc2O1 | inactive
12 | O=C(C[C@@H]1CC[C@H]2[C@@H](COC[C@H](O)CN2C(=O)Nc2cccc(Cl)c2)O1)NCc1ccccc1F | inactive
13 | COc1cc(OC)cc(C(=O)Nc2nc(-c3ccc4c(c3)CCN4C(=O)CN3CCOCC3)cs2)c1 | inactive
14 | CCS(=O)(=O)N1CC[C@]2(CC1)CN([C@H](CO)c1c2c2ccc(cc2n1C)OC)C(=O)c1cccc(c1)F | inactive
15 | Cl.OC(CCN1CCCC1)(c1ccccc1)C1CCCCC1 (stereo not drawn) | active
16 | C[C@H]1CN([C@@H](C)CO)C(=O)c2cccc(NC(=O)C3CC3)c2O[C@H]1CN(C)C(=O)NC1CCCCC1 | inactive
17 | CONC(=O)Nc1ccc(-c2sc3c(c2CN(C)Cc2ccccc2)c(=O)n(-c2ccccc2)c(=O)n3Cc2c(F)cccc2F)cc1 | inactive
18 | C[C@@H]1CN([C@@H](C)CO)C(=O)c2cc(NC(=O)c3ccccc3)ccc2O[C@@H](C)CCCCO[C@H]1CN(C)C(=O)Nc1cccc2ccccc12 | active
19 | CC(/C=C/C(=O)NO)=C\c1ccccc1OCc1cn(-c2ccc(C[C@H]3C(=O)O[C@@H](Cc4ccccc4)[C@H]4[C@@H]5C=CCCC=C5CN43)cc2)nn1 | inactive
20 | C[C@@H]1CCCCO[C@H](CN(C)Cc2ccc(C(F)(F)F)cc2)[C@H](C)CN([C@H](C)CO)C(=O)c2cc(NS(=O)(=O)c3ccc(Cl)cc3)ccc2O1 | active

Row | Structure (SMILES) | cytotoxicity call
21 | C[C@@H]1CN([C@@H](C)CO)C(=O)c2cc(NC(=O)Cc3ccccc3)ccc2O[C@@H](C)CCCCO[C@@H]1CN(C)S(=O)(=O)c1cccs1 | inactive
22 | COc1ccc(S(=O)(=O)Nc2ccc3c(c2)CC(=O)N([C@H](C)CO)C[C@@H](C)[C@@H](CN(C)Cc2ccc(Cl)c(Cl)c2)O3)cc1 | active
23 | C/C=C/c1ccc2c(c1)O[C@@H](CN(C)Cc1ccc(C(=O)O)cc1)[C@H](C)CN([C@H](C)CO)S2(=O)=O | inactive
24 | C[C@@H]1CN([C@H](C)CO)C(=O)c2cc(NC(=O)Cc3ccccc3)ccc2O[C@@H](C)CCCCO[C@@H]1CN(C)C(=O)NC1CCCCC1 | inactive
25 | C[C@@H]1CN([C@H](C)CO)C(=O)c2cc(NC(=O)C3CC3)ccc2O[C@@H]1CN(C)Cc1ccc(Oc2ccccc2)cc1 | inactive
26 | C[C@@H]1CN([C@H](C)CO)C(=O)c2cc(NS(=O)(=O)c3ccc(Cl)cc3)ccc2O[C@@H](C)CCCCO[C@@H]1CN(C)Cc1ccc(Cl)c(Cl)c1 | active
27 | CC(C)CC#Cc1ccc2c(c1)O[C@@H](CN(C)CC1CCOCC1)[C@@H](C)CN([C@H](C)CO)S2(=O)=O | inactive
28 | C[C@H](CO)N1C[C@H](C)[C@H](CN(C)C(=O)Nc2ccc(C(F)(F)F)cc2)Oc2ccc(NC(=O)Cc3cn(C)c4ccccc34)cc2CC1=O | inactive
29 | Cc1noc(C)c1S(=O)(=O)N(C)C[C@H]1OCCCC[C@@H](C)Oc2ccc(NC(=O)Nc3ccccc3)cc2C(=O)N([C@@H](C)CO)C[C@@H]1C | active
30 | C[C@H](CO)N1C[C@H](C)[C@H](CN(C)Cc2ccc(-c3ccccc3)cc2)Oc2ccc(NC(=O)C3CCCCC3)cc2C1=O | active
31 | O=C(Nc1cccc2ccccc12)c1ccc(C(F)(F)F)cc1 | inactive
32 | O=C(CCn1ccc(=O)[nH]c1=O)Nc1ccc2c(c1)NC(=O)CO2 | inactive
33 | COc1cccc(S(=O)(=O)Nc2ccc3c(c2)[C@@H]2C[C@@H](CC(=O)NCc4cccc(F)c4)O[C@H](CO)[C@@H]2O3)c1 | inactive
34 | CC(C)CC#Cc1cnc2c(c1)C(=O)N([C@@H](C)CO)C[C@@H](C)[C@H](CN(C)S(=O)(=O)c1cccs1)O2 | inactive
35 | CC1=C(C(=O)O)N2C(=O)[C@@H](NC(=O)[C@H](N)c3ccc(O)cc3)[C@H]2SC1 | inactive
36 | C[C@@H]1CCCCO[C@@H](CN(C)CC2CCCCC2)[C@@H](C)CN([C@H](C)CO)C(=O)c2cc(NS(=O)(=O)c3ccc(Cl)cc3)ccc2O1 | inactive
37 | O=C(Nc1ccccc1)Nc1ccccc1 | inactive
38 | C[C@@H]1CN([C@H](C)CO)C(=O)c2cccc(NC(=O)CCCCCC(=O)Nc3ccccc3N)c2O[C@@H]1CN(C)CC1CCCCC1 | inactive
39 | CS(=O)(=O)O.CSc1ccc2c(c1)C(N1CCN(C)CC1)Cc1ccccc1S2 (stereo not drawn) | active
40 | COc1ccc(NC(=O)N(C)C[C@H]2OCCCC[C@H](C)Oc3ccc(NS(=O)(=O)c4ccc(F)cc4)cc3C(=O)N([C@H](C)CO)C[C@@H]2C)cc1 | inactive

Row | Structure (SMILES) | cytotoxicity call
41 | C[C@@H]1CCCCO[C@@H](CN(C)S(=O)(=O)c2cccs2)[C@@H](C)CN([C@@H](C)CO)C(=O)c2cc(NS(=O)(=O)c3ccc(Cl)cc3)ccc2O1 | active
42 | C[C@H]1CN([C@@H](C)CO)C(=O)c2cccc(NC(=O)c3ccncc3)c2O[C@H]1CN(C)S(=O)(=O)c1cn(C)cn1 | inactive
43 | C[C@@H]1CN([C@@H](C)CO)C(=O)c2cc(NC(=O)Nc3ccc(F)cc3)ccc2O[C@@H](C)CCCCO[C@H]1CN(C)Cc1ccc2c(c1)OCO2 | active
44 | COCC#Cc1ccc([C@@H]2[C@H]3CN(C(=O)c4ccncc4)CC(=O)N3[C@H]2CO)cc1 | inactive
45 | C[C@@H]1CCCCO[C@H](CN(C)Cc2ccc(Cl)c(Cl)c2)[C@H](C)CN([C@@H](C)CO)C(=O)c2cc(NC(=O)C3CCCCC3)ccc2O1 | inactive
46 | C[C@@H]1CCCCO[C@@H](CN(C)Cc2ccc3c(c2)OCO3)[C@H](C)CN([C@@H](C)CO)C(=O)c2cc(NC(=O)Nc3cccc4ccccc34)ccc2O1 | inactive
47 | C[C@@H]1CCCCO[C@H](CN(C)CC2CC2)[C@@H](C)CN([C@H](C)CO)C(=O)c2cc(NC(=O)Nc3cccc4ccccc34)ccc2O1 | inactive
48 | S=C(SN1CCOCC1)N1CCOCC1 | inactive
49 | CN(C)CCC(c1ccccc1)c1ccccn1.O=C(O)C=CC(=O)O (stereo not drawn) | inactive
50 | CS(=O)(=O)N1C[C@@H]2COC[C@@]2(CN2CCOCC2)C1 | inactive
51 | COc1ccc(CN(C)C[C@H]2Oc3ccc(NC(=O)CCCN(C)C)cc3C(=O)N([C@H](C)CO)C[C@H]2C)cc1 | inactive
52 | Cc1noc(C)c1NC(=O)Nc1ccc2c(c1)CC(=O)N([C@@H](C)CO)C[C@H](C)[C@H](CN(C)C(=O)Nc1cccc3ccccc13)O2 | inactive
53 | C[C@@H]1CN([C@@H](C)CO)C(=O)c2cc(NC(=O)C3CCCCC3)ccc2O[C@@H](C)CCCCO[C@@H]1CN(C)S(=O)(=O)c1ccc(Cl)cc1 | inactive
54 | CC(=O)OC1CCC2(C)C(CCC3C2CCC2(C)C3CC3OC4(CCC(C)CO4)C(C)C32)C1 (stereo not drawn) | inactive
55 | C[C@H](CO)N1C[C@H](C)[C@@H](CN(C)Cc2ccc(C(=O)Nc3ccccc3N)cc2)OCc2cnnn2CCCC1=O | inactive
56 | Cc1ccc2sc(N(CCCN(C)C)C(=O)c3ccc(S(=O)(=O)N(C)C4CCCCC4)cc3)nc2c1C | active
57 | C[C@H]1CN([C@@H](C)CO)S(=O)(=O)c2ccc(C#CCC3CCCC3)cc2O[C@H]1CN(C)C(=O)c1cnccn1 | inactive
58 | C[C@@H]1CN([C@H](C)CO)C(=O)c2cc(NC(=O)Nc3ccc(F)cc3)ccc2O[C@@H](C)CCCCO[C@@H]1CN(C)S(=O)(=O)c1ccccc1 | inactive
59 | C[C@H]1CN([C@@H](C)CO)C(=O)c2ccccc2-c2ccccc2CO[C@@H]1CN(C)C(=O)Nc1ccc(F)cc1 | inactive
